Source: PubChem BioAssay
Pf growth 48h: inhibits P. falciparum growth in the first generation, 48 h. AID 504832. P. falciparum luciferase growth in erythrocytes, 48 h. Potency, µM (titrated, usually from 28.7 µM), hits mostly inhibitors. 310,000 compounds, 5.9% hits
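In quantitative HTS format, infected erythrocytes bearing luciferase-reporter parasites were treated for a single generation at 37 C. Luminescence after adding detection reagent served as the growth measure.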
Pf growth 96h: P. falciparum growth inhibition at 96 hour, primary screen for plastid delayed-death inhibitors | P. falciparum luciferase reporter growth, 96 h | Potency, µM (doses to about 28.7 µM), usual class: inhibitors | 320,000 compounds, 6.9% hits | AID 504834
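P. falciparum expressing integrated firefly luciferase, in erythrocytes at 2% hematocrit, 0.05% parasitemia, incubated with compounds 96 h at 37 C, 5% CO2. Growth inhibition read as loss of luminescence; two-generation exposure targets delayed-death apicoplast inhibitors.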
HCV inh: HCV inhibition; Huh7.5.1 HCVcc-Cre infection, luciferase reporter, 44 h; Potency, µM (highest dose often 41.8 µM), most hits filed as inhibitors; 340,000 compounds, 3.4% hits
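HCVcc-Cre virus at an moi near 0.5 was added right after compound to cells cultured 4 h from seeding (1,000 cells/well). Luciferase activity was determined 44 h later, 15 min after substrate addition at RT.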
SARS PLpro yeast: inhibitors of SARS-CoV papain-like protease in yeast; S. cerevisiae expressing SARS-CoV PLpro, growth rescue; Potency, µM (series often up to 32.9 µM), usual class: activators; 330,000 compounds, 0.19% hits; AID 485353; calls by dose curve; also: nearly all actives have a fitted effect of over 55% in size
AMA1-RON2 inh: AMA1-RON2 (P. falciparum) interaction inhibition. AlphaScreen AMA1-biotinylated RON2 peptide binding. Potency, µM (highest dose often 58.2 µM), most hits filed as inhibitors. 360,000 compounds, 0.2% hits. AID 720542; also: nearly all actives have a fitted effect of over 45% in size
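AMA1 (3D7) with his tag at 25 nM final met compounds first, then biotinylated RON2 peptide at 25 nM; detection used donor plus acceptor beads, 10 µg/mL apiece, read by AlphaScreen after 30 min at room temperature.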
NS1 inh: influenza NS1 inhibition; Potency, µM (highest dose often 46.1 µM); 270,000 compounds, 0.4% hits; AID 2326; calls by dose curve; also: actives are rising curves; nearly all actives have a fitted effect of over 50% in size
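Recovery from NS1-induced slow growth read by OD600 in budding yeast switched to galactose assay medium (pH 6.0, -URA) at 1:100 dilution. Compound 23 nl per well; the matching strain lacking NS1 serves as control.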
Of the large screens only hits and unclear results are named; the others gave an inactive call. An excerpt weighted towards active compounds, which were near 12% of everything screened. Unless noted, calls follow the shape of the dose curve; as a rule, active = well fitted curve in the direction sought with a large enough effect; inconclusive = small, poorly fitted or top-dose-only effect, or another doubt; inactive = no such curve, though single readings can be large; an effect the other way counts as inactive or inconclusive.

Cc1nc(SCC(=O)Nc2c(C)n(C)n(-c3ccccc3)c2=O)c2cnn(-c3ccccc3)c2n1	HCV inh 25µM (no result: Pf growth 48h, Pf growth 96h, SARS PLpro yeast, NS1 inh)
CCOc1cc(S(=O)(=O)n2cc(-c3ccc(F)cc3)c(N)n2)cc(OCC)c1OCC	Pf growth 48h 8.3µM, HCV inh 6.3µM (no result: Pf growth 96h)
CN(C)c1ccc(NC(=O)CCN2C(=O)c3cccc([N+](=O)[O-])c3C2=O)cc1	Pf growth 96h 11.7µM
C=C1C=C(C(F)F)n2ncc(C(=O)Nc3ccc(C(C)CC)cc3)c2N1 (centres undefined)	Pf growth 48h inconclusive (no result: HCV inh, SARS PLpro yeast, AMA1-RON2 inh, NS1 inh)
CCCN(CCC)CC(O)CN1C(=O)NC(C)(C)C1=O (centres undefined)	none
COc1ccc(-c2noc(CCC(=O)N3CCN(c4ccccc4F)CC3)n2)cc1	none (no result: Pf growth 48h, Pf growth 96h, NS1 inh)
Cc1ccc(Cc2nnc3n(-c4cccc(C)c4)nc(C(=O)c4ccccc4)n3c2=O)cc1	Pf growth 48h 5.22µM, Pf growth 96h 3.7µM
Clc1ccc(OCCCc2nc(-c3cccnc3)no2)c(Cl)c1	Pf growth 96h 9.3µM
